Compounds without any hit were thinned out: in the full panel of roughly 83,000, 20% have a hit.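 Step 1: grow cells in 96-well plates. Step 2: add test compound at a single concentration. Step 3: incubate 48 h. Step 4: record percent growth.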 Active and inactive are the calls of the source. Rule for the calls: active = growth percent below 10; inactive = the rest.
These compounds were tested on MDA-MB-468 breast (assay: NCI-60 one-dose screen, 48 h (100 = growth as untreated, 0 = no growth, -100 = all killed)). Conditions: 10 µM unless noted.
For `Cc1ccc(C(=O)c2ccc(C)cc2)cc1`, the growth was 91% (inactive).
`CCOC(=O)c1cc(C)[nH]c(=O)c1C#N` was tested, and the growth was 97.3% (inactive).
In the case of `Cc1nn(-c2nc3ccccc3[nH]2)c2c1C(c1ccc(OCc3ccc(F)cc3)cc1)CC(=O)N2` (stereo not given), the growth is reported as 65.3% (inactive).
For `COc1ccc(F)c(F)c1C(=O)c1cnc(NC2CCN(S(C)(=O)=O)CC2)nc1N`, the growth was -59.4% (active).
With `O=C(Nc1ccccc1N1CCCC1=O)c1oc2ccc(F)cc2c1-c1cnn(-c2ccccc2)c1` the growth was 51.1% [50 µM] (inactive).
For `O=c1[nH]c(=S)[nH]c(O)c1/C=C1\C=Nc2ccccc21`, the growth was 103% (inactive).
For `COc1ccc(CCN2COc3c([C@@H](C)CCC=C(C)C)ccc(C)c3C2)cc1OC`, the growth was 26.8% (inactive).
With `COc1ccc(/C(=C\c2cc(OC)c(OC)c(OC)c2)C(=O)N2CCN(c3ccccc3)CC2)cc1O` the growth was 96.8% (inactive).
With `NC(=O)c1cccc(C#CCNC[C@H]2C[C@@H](n3ccc4c(Cl)ncnc43)[C@H](O)[C@@H]2O)c1` the growth was 95.9% (inactive).
`COC(=O)c1ccc2[nH]c(O)c(C(=Nc3ccc(N(C)C(=O)CN4CCN(C)CC4)cc3)c3ccc(OC)cc3)c2c1` was tested, and the growth was 64.5% (inactive).
For `c1ccc(Cn2cc(-c3nc4ccccc4s3)c3cccnc32)cc1`, the growth was 99.4% (inactive).
`CN(C)CC(C)(CN(C)C)C(=O)/C=C/c1c(Cl)cccc1Cl` was tested, and the growth was -82.6% (active).
In the case of `Cc1cccc(NC(=O)c2sc3nc4c(cc3c2N)CCCC4)c1`, the growth is reported as 24.7% (inactive).
`CCCCCN1CCN(C(CC(=O)c2ccccc2)C(=O)c2ccccc2)CC1` (stereo not given) was tested, and the growth was 103% (inactive).
With `CC(=O)Oc1ccccc1C(=O)N=C1[Se]CCCN1C(=O)c1ccccc1OC(C)=O` the growth was -19.2% (active).
`CC/C=C\C[C@H](O)C/C=C1/C(=O)C=C[C@@H]1C/C=C\CCCC(=O)NC(C)C` was tested, and the growth was 1.98% (active).
With `CN1CCN(Cc2ccc(NC(=O)c3nc4ccc5[nH]ncc5c4c4c3CCCC4)cc2C(F)(F)F)CC1` the growth was -92.9% (active).
With `COc1ccc(-c2nc3c(c(-c4ccc(Cl)cc4)nn3-c3ccccc3)c(-c3ccccc3)c2C#N)cc1` the growth was 108% (inactive).
In the case of `CCOc1nc(-c2ccccc2)cc2c(O)c(-c3nnco3)[nH]c(=O)c12`, the growth is reported as 16.6% (inactive).
For `CNC(=S)NNC(=O)C1CC1`, the growth was 108% (inactive).
With `O=C(Nc1cccc(-n2ccc3c(NC(=O)c4ccccc4)nccc32)c1)Nc1ccc(Cl)c(C(F)(F)F)c1` the growth was -3.83% (active).
In the case of `Cc1ccc(-c2csc(NC(=O)N3CCN(c4cc5c(cc4F)c(=O)c(C(=O)O)cn5C4CC4)CC3)n2)cc1`, the growth is reported as -5.11% (active).
`CCC(O)(C(c1ccccc1)c1ccccn1)C(c1ccccc1)c1ccccn1` (stereo not given) was tested, and the growth was 114% (inactive).
For `CCCCCCCCCCCCCCCCCCNC(=O)[C@H]1CSC(c2ccc(F)c(OC)c2)N1` (stereo not given in full), the growth was 44.1% (inactive).
For `O=C1c2ccccc2CN1c1ccccc1`, the growth was 101% (inactive).
In the case of `COc1ccc(/C=C(/C(=O)c2ccc(Cl)cc2)C(=O)C(F)(F)F)cc1`, the growth is reported as 99.7% (inactive).
With `N#CC(I)CS(=O)(=O)c1ccccc1` (stereo not given) the growth was 25% (inactive).
For `CC(C)=CCc1cc2c(cc1O)C1=C(C(=O)C3=C(C1=O)S(=O)(=O)CCN3)C(C=C(C)C)O2` (stereo not given), the growth was -33.5% (active).
In the case of `COc1ccc(/C(=C(\c2ccccc2)[N+](=O)[O-])c2ccc(OCCN3CCCC3)cc2)cc1`, the growth is reported as 68.1% (inactive).
With `CC(=O)Nc1cccc(-n2c(=O)n(C3CC3)c(=O)c3c(Nc4ccc(I)cc4F)n(C)c(=O)c(C)c32)c1` the growth was 77.2% (inactive).
In the case of `CCCCCCCCCCCCNc1ncnc2[nH]ncc12`, the growth is reported as 55.7% (inactive).
`Cc1ccccc1CNc1ncnc2[nH]ncc12` was tested, and the growth was 87.7% (inactive).
In the case of `C/C(=N\NC(=S)Nc1ccc(Br)cc1)c1cc2ccccc2oc1=O`, the growth is reported as -23.5% (active).
`CN1CCN(CCCCCC(=O)Nc2nc(-c3cccc(NS(=O)(=O)c4cccc5c(N(C)C)cccc45)c3)cs2)CC1` was tested, and the growth was 74% (inactive).
In the case of `COc1cccc(C(=O)N(c2ccc(F)c(F)c2)C(C(=O)NC(C)(C)C)c2cc3c(C)cc(C)cc3nc2Cl)c1` (stereo not given), the growth is reported as 35.2% (inactive).
With `CSc1nc(N)c2c(n1)N(C)C=NS2(=O)=O` the growth was 107% (inactive).
In the case of `CCCCCCCCCCCCCCCCOc1ccc(S(=O)(=O)N(C)C)cc1[N+](=O)[O-]`, the growth is reported as 84.2% (inactive).
`COc1ccc(NC(=O)c2ccc(C(=O)Nc3ccc(OC)cc3OC)cc2)c(OC)c1` was tested, and the growth was 85% (inactive).
For `COc1cccc(CCC(=O)c2cc3c(N)c(C(=O)Nc4cccc(Cl)c4C)sc3nc2C)c1`, the growth was 15.1% (inactive).
For `CCCC(=O)NC(c1cccc(N(C)C)c1)c1cc(C)c2cccnc2c1O` (stereo not given), the growth was 24.8% (inactive).
